Source: PubChem BioAssay (National Center for Advancing Translational Sciences (NCATS))
Sampled rows, rich in hits. Any-hit rate of the full collection: about 3.4%.
KAT2A inh: qHTS Assay for Inhibitors of GCN5L2; Potency, µM (series often up to 58.9 µM), for the others: at the highest dose activity change, negative = inhibition, actives largely listed as inhibitors; AID 504327, 2011; GCN5L2 HAT assay, ThioGlo1 CoA-SH fluorescence; Histone acetyltransferase KAT2A (Homo sapiens), Q92830; 390,000 tested, 0.21% active; also: % is scaled to controls: 0 for no effect and ±100 for the full control effect
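Fluorescence readout, Ex340nm/Em540nm: ThioGlo1 (50uM final) reacts with free CoA thiol released as 20nM GCN5L2 acetylates H3(1-25) peptide (75uM) using acetyl-CoA (70uM). Compound and enzyme sat 15 min beforehand; 20 min room-temperature reaction.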
PKM2 activator: qHTS Assay for Activators of Human Muscle isoform 2 Pyruvate Kinase; purified PKM2, Kinase-Glo ATP luminescence, activation; response scale: 0% is enzyme alone, no compound; AID 1631, 2009; Pyruvate kinase PKM (Homo sapiens), P14618; 260,000 tested, 0.34% active; Potency, µM (highest dose often 57.5 µM), for inactives: at the highest dose activation, usual class: activators; also: % is scaled to controls: 0 for no effect and ±100 for the full control effect; nearly all actives have a fitted effect of over 55% in size
Target sequence (P14618 whole entry, looked up, canonical isoform): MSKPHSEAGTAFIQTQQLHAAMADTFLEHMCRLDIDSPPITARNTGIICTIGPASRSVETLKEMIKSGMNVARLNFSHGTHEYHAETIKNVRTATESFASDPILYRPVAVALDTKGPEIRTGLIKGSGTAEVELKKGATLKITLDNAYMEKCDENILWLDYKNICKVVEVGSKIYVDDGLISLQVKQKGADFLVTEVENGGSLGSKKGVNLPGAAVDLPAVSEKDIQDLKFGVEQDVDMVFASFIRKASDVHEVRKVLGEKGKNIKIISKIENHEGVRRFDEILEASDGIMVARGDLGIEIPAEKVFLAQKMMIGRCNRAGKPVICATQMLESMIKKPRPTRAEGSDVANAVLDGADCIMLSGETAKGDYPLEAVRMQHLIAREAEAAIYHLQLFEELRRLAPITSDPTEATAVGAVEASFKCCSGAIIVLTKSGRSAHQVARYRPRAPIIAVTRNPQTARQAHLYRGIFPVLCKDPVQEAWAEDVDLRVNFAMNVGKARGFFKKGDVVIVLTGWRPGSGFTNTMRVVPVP
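Purified hPK-M2 (>95% pure) converted ADP (0.1 mM final) to ATP with 0.5 mM PEP in 50 mM imidazole pH7.2, KCl, MgCl2, Tween 20, BSA; 1 h at room temperature. ATP detected by Kinase-Glo luminescence.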
GLS inhibitor: qHTS for Inhibitors of Glutaminase (GLS) | 410,000 tested, 0.21% active | Potency, µM (top dose mostly 45.5 µM), for inactives: at the top dose activity change, negative = inhibition, actives largely listed as inhibitors | GLS enzymatic activity, qHTS titration | AID 624170, 2012; also: % is scaled to controls: 0 for no effect and ±100 for the full control effect
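Assay buffer: 45 mM KH2PO4 pH 8.2, 0.02% Tween-20. hKGA acts on L-glutamine (1 mM solution added); product glutamate is reported by an oxidase/peroxidase Amplex Red coupling, with fluorescence taken at baseline and 30 min.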
VDR inhibitor: Inhibitors of the vitamin D receptor (VDR): qHTS. 400,000 tested, 0.93% active. Potency, µM, inactives show max response, negative = inhibition, actives largely listed as inhibitors. AID 504847, 2011. VDR-SRC2-3 peptide fluorescence polarization, 2 h. Vitamin D3 receptor (Homo sapiens), P11473; also: % is scaled to controls: 0 for no effect and ±100 for the full control effect
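The screen uses fluorescence polarization to detect compounds that interfere with recruitment of the SRC2-3 coactivator peptide to VDR; plates are read after 2 h at room temperature.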
PLK1 PBD block: qHTS for Inhibitors of PLK1-PDB (polo-like kinase 1 - polo-box domain): Primary Screen; Potency, µM, for the others: max response, negative = inhibition, usual class: inhibitors; 360,000 tested, 2.8% active; AID 720504, 2013; Serine/threonine-protein kinase PLK1 (Homo sapiens), P53350; Plk1 PBD binding of FITC phosphopeptide, fluorescence polarization; also: series mostly up to about 57 µM; % is scaled to controls: 0 for no effect and ±100 for the full control effect; nearly all actives have a fitted effect of over 65% in size
Mito fusion yeast: qHTS Assay for Small Molecule Inhibitors of Mitochondrial Division or Activators of Mitochondrial Fusion | S. cerevisiae fusion-defective mutant growth rescue, CellTiterGlo 48 h | Potency, µM (top dose mostly 46.1 µM), inactives show at the highest dose growth rescue (activation), most hits filed as activators | 320,000 tested, 0.23% active | AID 485298, 2010; also: % of control where 0% means no effect; nearly all actives have a fitted effect of over 45% in size
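S. cerevisiae fusion-defective temperature-sensitive mutants (e.g. fzo1-1, mgm1-5) grown 48 h at 37C in YPEG (ethanol/glycerol non-fermentable) medium with 23 nl compound per well; growth rescue read as CellTiterGlo luminescence.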
Starred values were filed as active, the others as inactive; ? = inconclusive; · = no result given; [ ] = another dose, or the depositor's remark. Calls follow the shape of the dose curve; as a rule, active = well fitted curve in the direction sought with a large enough effect; inconclusive = small, poorly fitted or top-dose-only effect, or another doubt; inactive = no such curve, though single readings can be large; an effect the other way counts as inactive or inconclusive. Potency is read from the fitted curve at half-maximal effect.

SMILES	KAT2A inh	PKM2 activator	GLS inhibitor	VDR inhibitor	PLK1 PBD block	Mito fusion yeast
O=C(O)CCCCN1C(=O)/C(=C\c2ccc(OCc3ccccc3)c(OCc3ccccc3)c2)SC1=S	?	1.7%	10.1%	7.8%	?	-7.3%
COc1ccc(-n2nnnc2C(CCc2ccccc2)N2CCN(C/C=C/c3ccccc3)CC2)cc1 (stereo unspecified)	·	·	-0.8%	·	-7.2%	·
Cc1ccc(-c2noc(-c3ccc(NCc4ccco4)c([N+](=O)[O-])c3)n2)cc1	-6.6%	·	1.3%	11.6%	·	·
O=C1N=C(N2CCOCC2)S/C1=C/c1ccc(-c2ccc(F)cc2)o1	22.4µM*	2.2%	-1.1%	-4.9%	-4.3%	9.9%
Cc1ccc(S(=O)(=O)/C=C\C#N)cc1	28.2µM*	·	·	2.82µM*	·	·
CCc1nnc(NC(=O)C2CC(=O)N(CCc3ccc(F)cc3)C2)s1 (stereo unspecified)	-6.0%	0.3%	-11.3%	-10.7%	?	-5.3%
CCc1ccc(/C=C2/C(=O)N(CC)C(=S)N2C)s1	-5.0%	1.8%	-13.3%	-21.1%	23.8µM*	20.1%
CCOC(=O)c1oc2nc(C)c3c(c2c1N)CC(C)(C)OC3	9.9%	4.3%	?	?	11.9µM*	-12.4%
CN1CCN(c2ncc3nc(-c4cc(F)cc(F)c4)c(=O)n(CCC#N)c3n2)CC1	25.1µM*	·	·	22.4µM*	·	·
COc1cc(OC)cc(OC(=O)C2CCN(C(=O)c3ccc(F)cc3)CC2)c1	0.2%	·	6.4%	-6.2%	-7.9%	-0.8%
COc1cc(OC)cc(C2=Cc3ccccc3C(CC(=O)c3ccco3)N2c2ccc(-c3ccc(C(N)=O)cc3)cc2)c1 (stereo unspecified)	·	·	3.1%	·	-22.6%	·
COc1ccc(C(=O)NC(=S)SCC(=O)O)cc1	0.5%	-3.4%	7.7%	2.8%	18.9µM*	2.4%
CS(=O)(=O)N(Cc1nnc(-c2cccs2)o1)c1ccc(Cl)cc1F	-0.1%	1.2%	-17.2%	-21.5%	11.9µM*	-2.7%
O=C(CCC(=O)N1CCOc2ccccc21)NC1CCN(Cc2ccccc2)CC1	?	5.0%	7.8%	3.0%	-6.5%	-1.1%
O=C(NCc1ccco1)c1cc2c(s1)CSC2	?	21.4%	-0.7%	?	13.4µM*	-5.7%
Cc1oncc1-c1cn2ccccc2n1	-2.7%	0.1%	4.8%	10.0%	-3.7%	-2.0%
O=C(Nc1ccccc1)c1cc(C2COCCN2C(=O)CCCc2ccccc2)on1 (stereo unspecified)	·	·	-6.4%	·	0.2%	·
NC(=O)Nc1cccc2ccccc12	-0.6%	-2.4%	-1.3%	-24.4%	-6.3%	-1.5%
O=S(=O)(Nc1nc(-c2sccc2Cl)cs1)c1cc(Cl)ccc1Cl	?	0.1%	28.9%	?	16.8µM*	-4.5%
O=C1C=C(c2ccc3ncccc3c2)C[C@@H](c2ccc(Cl)cc2)C1	-8.0%	·	7.7%	-0.7%	1.8%	?
CCn1nc(-c2ccccc2)c2nc3ccccc3nc21	-18.9%	-7.4%	6.8%	6.8%	?	4.7%
O=C1CCCC2=C1C(c1ccncc1)n1c(nc3ccccc31)N2 (stereo unspecified)	-15.5%	-3.0%	6.0%	?	26.7µM*	-2.4%
CCn1cc(C(=O)Nc2ccccc2C(=O)OC)c(=O)c2ccc(C)nc21	-3.7%	-2.5%	·	·	·	8.8%
Cc1cc(C)c2nc3sc(=Cc4ccc(-c5ccccc5C(=O)O)o4)c(=O)n3c2c1	·	·	12.6µM*	·	?	·
N#CC1=C2SCN(C3CCCCC3)CN2C(=O)CC1c1ccc(Br)cc1 (stereo unspecified)	35.5µM*	·	12.7%	17.8µM*	·	·
SMILES	KAT2A inh	PKM2 activator	GLS inhibitor	VDR inhibitor	PLK1 PBD block	Mito fusion yeast
CCCCS(=O)(=O)N[C@@H](Cc1ccc(OCCCCC2CCNCC2)cc1)C(=O)O	·	·	1.6%	·	·	·
COc1ccccc1CNc1ncnc2ccc(-c3ccccc3C#N)cc12	-9.8%	·	·	-19.9%	·	·
O=c1[nH]c2ccccc2c(O)c1O	-16.5%	-14.7%	5.62µM*	7.08µM*	10.6µM*	0.9%
CSc1ccccc1NC(=O)CCS(=O)(=O)c1nc(-c2ccc3c(c2)OCO3)cc(C(F)(F)F)n1	-4.7%	·	0.0%	?	·	·
C[C@@H]1CC2C3CCC4=CC(=O)C=C[C@]4(C)[C@@]3(F)[C@@H](O)C[C@]2(C)[C@@]1(O)C(=O)COC(=O)c1cccc(S(=O)(=O)O)c1 (stereo partly specified)	4.2%	·	3.8%	2.9%	·	·
CC(=O)Nc1ccc(S(=O)(=O)Nc2cc([N+](=O)[O-])ccc2C)cc1	-6.3%	1.0%	0.0%	?	6.7µM*	-6.1%
Cc1ccc(S(=O)(=O)SC/C=C/CSS(=O)(=O)c2ccc(C)cc2)cc1	·	·	17.5%	44.7µM*	2.67µM*	·
COCCCNC(=O)C(=O)NC1CCCCCC1	0.3%	-0.8%	9.9%	2.2%	-23.1%	-2.6%
COc1ccc(S(=O)(=O)N(Cc2cccnc2)Cc2cc3ccccc3[nH]c2=O)cc1	-7.1%	·	-6.8%	-23.0%	26.7µM*	1.0%
COC(=O)c1ccc(C(NC(=O)OCc2ccccc2)/C(=C/[C@@H](C)C(=O)NCC2CC2)c2cccnc2)cc1 (stereo partly specified)	·	-9.1%	·	·	·	·
Cc1ccc(C)n1-c1ccc(C(=O)NN)cc1	-15.3%	2.7%	?	?	2.99µM*	-6.8%
CCCSC1=C(C#N)C(c2cccs2)CC(=O)N1 (stereo unspecified)	-1.0%	2.3%	0.0%	-8.3%	23.8µM*	-16.4%
COc1ccc(Cl)cc1NC(=O)CCCS(=O)(=O)c1nc(-c2ccc(OC)c(OC)c2)cc(C(F)(F)F)n1	-8.4%	·	-11.1%	?	·	·
O=C(N/N=C/c1ccc(N2CCOCC2)s1)c1ccccc1Cl	-12.9%	·	46.7%	?	23.8µM*	7.2%
O=C1NC2(CCCCC2)C(=O)N1/N=C/c1ccc(O)cc1O	-1.7%	-1.8%	20.1%	-26.1%	21.2µM*	13.0%
COc1ccc2c(c1)OC1(O)COc3cc(OC)c(OC)cc3C1=C2 (stereo unspecified)	-25.0%	·	·	5.8%	·	·
COc1ccc(-n2c(SC)nc(O)c(Cc3ccccc3)c2=O)cc1	-13.9%	-0.3%	-1.9%	-12.8%	-23.0%	-0.3%
CC1(OC(=O)c2ccco2)C(=O)C2=COC(C3CC3)=CC2=C(Br)C1=O (stereo unspecified)	·	·	·	-11.6%	·	·
O=C(CCC(=O)c1ccc(F)cc1)Nc1ccccc1Cl	-2.1%	5.4%	4.6%	-14.8%	26.7µM*	-3.6%
